Measured values: PubChem BioAssay AID1159580 (chemical genetic matrix, 2015)
Out of some 5,500 compounds screened, about 2,000 (36%) were called active. Not shown: some 18% with an inconclusive outcome. Cut-off read from the data, not from the text of the source: active = normalized growth mostly below about 0.91 (no sharp cut-off); inconclusive = no clear call, values can overlap the other calls; inactive = mostly above about 0.92. The list shows a part of the results.

Assay: chemical genetic growth profiling, strain panel (AID 1159580);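 note: tested at 20 µM; growth read once vehicle control cultures reached saturation at 30 °C; 1 = growth at the plate median or of vehicle wells; lower values mean less growth of the strain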
Settings: growth OD

Measured: normalized growth

CC(C)=CCC[C@](C)(O)C1CC=C(C)CC1 (some centres not stated)
inactive: S. cerevisiae deletion strains, locus YJR043C, strain POL32, stronger effect = lower value 1.01 | S. cerevisiae deletion strains, locus YJR066W, strain TOR1, stronger effect = lower value 0.953 | S. cerevisiae deletion strains, locus YKL009W, strain mrt4, stronger effect = lower value 0.962 | S. cerevisiae deletion strains, locus YKL068W, stronger effect = lower value 1.01 | S. cerevisiae deletion strains, locus YKL085W, strain MDH1 (second series), stronger effect = lower value 0.991 | S. cerevisiae deletion strains, locus YKL085W, strain MDH1, stronger effect = lower value 0.991 | S. cerevisiae deletion strains, locus YKL160W, strain elf1, stronger effect = lower value 1 | S. cerevisiae deletion strains, locus YKR001C, strain vps1, stronger effect = lower value 0.902 | S. cerevisiae deletion strains, locus YKR026C, strain gcn3, stronger effect = lower value 0.976 | S. cerevisiae deletion strains, locus YKR091W, strain srl3, stronger effect = lower value 0.98 | S. cerevisiae deletion strains, locus YLL001W, strain dnm1, stronger effect = lower value 0.992 | S. cerevisiae deletion strains, locus YLL026W, stronger effect = lower value 0.992 | S. cerevisiae deletion strains, locus YLL041C, strain sdh2, stronger effect = lower value 0.997 | S. cerevisiae deletion strains, locus YLR027C, strain aat2, stronger effect = lower value 0.969 | S. cerevisiae deletion strains, locus YLR039C, strain RIC1, stronger effect = lower value 0.964 | S. cerevisiae deletion strains, locus YLR058C, strain SHM2, stronger effect = lower value 1.03 | S. cerevisiae deletion strains, locus YLR102C, strain apc9, stronger effect = lower value 0.986 | S. cerevisiae deletion strains, locus YLR113W, strain HOG1, stronger effect = lower value 1.02 | S. cerevisiae deletion strains, locus YLR221C, strain rsa3, stronger effect = lower value 0.982 | S. cerevisiae deletion strains, locus YLR258W, strain gsy2, stronger effect = lower value 0.978 | S. cerevisiae deletion strains, locus YLR262C, strain YPT6 (second series), stronger effect = lower value 0.998 | S. cerevisiae deletion strains, locus YLR262C, strain YPT6, stronger effect = lower value 0.966 | S. cerevisiae deletion strains, locus YLR268W, strain sec22, stronger effect = lower value 0.991 | S. cerevisiae deletion strains, locus YLR320W, strain mms22, stronger effect = lower value 0.984 | S. cerevisiae deletion strains, locus YLR330W, strain CHS5, stronger effect = lower value 1.02 | S. cerevisiae deletion strains, locus YLR342W, strain FKS1 (second series), stronger effect = lower value 0.995 | S. cerevisiae deletion strains, locus YLR342W, strain FKS1, stronger effect = lower value 0.98 | S. cerevisiae deletion strains, locus YLR357W, strain rsc2, stronger effect = lower value 0.944 | S. cerevisiae deletion strains, locus YLR370C, strain arc18, stronger effect = lower value 0.96 | S. cerevisiae deletion strains, locus YLR371W, strain rom2, stronger effect = lower value 1 | S. cerevisiae deletion strains, locus YLR384C, strain iki3, stronger effect = lower value 0.971 | S. cerevisiae deletion strains, locus YLR418C, strain cdc73, stronger effect = lower value 0.982 | S. cerevisiae deletion strains, locus YML016C, strain PPZ1, stronger effect = lower value 1.01 | S. cerevisiae deletion strains, locus YML032C, strain rad52, stronger effect = lower value 0.992 | S. cerevisiae deletion strains, locus YML120C, strain ndi1, stronger effect = lower value 0.988 | S. cerevisiae deletion strains, locus YML124C, strain tub3, stronger effect = lower value 1 | S. cerevisiae deletion strains, locus YMR058W, strain fet3, stronger effect = lower value 0.97 | S. cerevisiae deletion strains, locus YMR078C, strain ctf18, stronger effect = lower value 0.976 | S. cerevisiae deletion strains, locus YMR125W, strain sto1, stronger effect = lower value 0.967 | S. cerevisiae deletion strains, locus YMR129W, stronger effect = lower value 0.992 | S. cerevisiae deletion strains, locus YMR205C, strain PFK2, stronger effect = lower value 0.983 | S. cerevisiae deletion strains, locus YMR223W, strain ubp8, stronger effect = lower value 0.991 | S. cerevisiae deletion strains, locus YMR231W, strain pep5, stronger effect = lower value 0.965 | S. cerevisiae deletion strains, locus YMR307W, strain GAS1, stronger effect = lower value 1.13 | S. cerevisiae deletion strains, locus YNL067W, strain RPL9B, stronger effect = lower value 1.01 | S. cerevisiae deletion strains, locus YNL071W, strain lat1, stronger effect = lower value 0.98 | S. cerevisiae deletion strains, locus YNL153C, strain GIM3, stronger effect = lower value 1.01 | S. cerevisiae deletion strains, locus YNL183C, strain NPR1, stronger effect = lower value 0.954 | S. cerevisiae deletion strains, locus YNL209W, strain ssb2, stronger effect = lower value 0.98 | S. cerevisiae deletion strains, locus YNL233W, strain BNI4, stronger effect = lower value 1.04 | S. cerevisiae deletion strains, locus YNL248C, strain rpa49, stronger effect = lower value 0.978 | S. cerevisiae deletion strains, locus YNL250W, strain rad50, stronger effect = lower value 1 | S. cerevisiae deletion strains, locus YNL271C, strain bni1, stronger effect = lower value 0.988 | S. cerevisiae deletion strains, locus YNL298W, strain CLA4, stronger effect = lower value 1.01 | S. cerevisiae deletion strains, locus YNL307C, strain MCK1, stronger effect = lower value 0.983 | S. cerevisiae deletion strains, locus YNL322C, strain KRE1 (second series), stronger effect = lower value 0.982 | S. cerevisiae deletion strains, locus YNR049C, strain mso1, stronger effect = lower value 0.979 | S. cerevisiae deletion strains, locus YNR052C, strain pop2, stronger effect = lower value 0.994 | S. cerevisiae deletion strains, locus YOL012C, strain htz1 1.39 | S. cerevisiae deletion strains, locus YOL147C, strain pex11, stronger effect = lower value 0.981 | S. cerevisiae deletion strains, locus YOR001W, strain rrp6, stronger effect = lower value 0.975 | S. cerevisiae deletion strains, locus YOR061W, strain CKA2, stronger effect = lower value 1.03 | S. cerevisiae deletion strains, locus YOR069W, strain VPS5, stronger effect = lower value 1.02 | S. cerevisiae deletion strains, locus YOR070C, strain gyp1, stronger effect = lower value 1.02 | S. cerevisiae deletion strains, locus YOR080W, strain dia2, stronger effect = lower value 0.979 | S. cerevisiae deletion strains, locus YOR083W, strain WHI5, stronger effect = lower value 0.987 | S. cerevisiae deletion strains, locus YOR106W, strain vam3, stronger effect = lower value 0.947 | S. cerevisiae deletion strains, locus YOR136W, strain idh2, stronger effect = lower value 0.992 | S. cerevisiae deletion strains, locus YOR144C, strain elg1, stronger effect = lower value 0.989 | S. cerevisiae deletion strains, locus YOR184W, strain ser1, stronger effect = lower value 0.994 | S. cerevisiae deletion strains, locus YOR231W, strain MKK1, stronger effect = lower value 0.993 | S. cerevisiae deletion strains, locus YOR265W, strain rbl2, stronger effect = lower value 0.98 | S. cerevisiae deletion strains, locus YOR270C, strain vph1, stronger effect = lower value 0.932 | S. cerevisiae deletion strains, locus YOR290C, strain snf2, stronger effect = lower value 0.969 | S. cerevisiae deletion strains, locus YOR316C, strain cot1, stronger effect = lower value 0.986 | S. cerevisiae deletion strains, locus YPL051W, strain arl3, stronger effect = lower value 0.981 | S. cerevisiae deletion strains, locus YPL055C, strain LGE1, stronger effect = lower value 1.04 | S. cerevisiae deletion strains, locus YPL078C, strain atp4, stronger effect = lower value 0.988 | S. cerevisiae deletion strains, locus YPL106C, strain sse1, stronger effect = lower value 0.981 | S. cerevisiae deletion strains, locus YPL240C, strain hsp82, stronger effect = lower value 0.977 | S. cerevisiae deletion strains, locus YPL256C, strain CLN2, stronger effect = lower value 0.99 | S. cerevisiae deletion strains, locus YPR119W, strain clb2, stronger effect = lower value 1.01 | S. cerevisiae deletion strains, locus YPR141C, strain kar3, stronger effect = lower value 1 | S. cerevisiae deletion strains, locus YPR163C, strain tif3, stronger effect = lower value 0.973 | S. cerevisiae deletion strains, locus YPR167C, strain met16, stronger effect = lower value 1.02 | S. cerevisiae deletion strains, strain wtn01, stronger effect = lower value 0.974 | S. cerevisiae strains, strain wild type, stronger effect = lower value 1.02
